Source: PubChem BioAssay
This is a sample that favours compounds with a hit; in the whole collection about 2.3% have one here.
MsrA inhibitor – inhibitors of bovine MsrA. purified bovine MsrA, absorbance read-out. inhibition, % at 15.5 µM. actives 0.75% (n = 360,000); in the data active means inhibition above about 4.5%;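 further: 0% = vehicle wells with enzyme and 100% = reference inhibitor wells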
MsrA act – bovine methionine sulfoxide reductase A activation | purified bovine MsrA, absorbance read-out | activation, % at 10.6 µM | actives 0.3% (n = 360,000) | AID 602163; in the data active means activation above about 7.5%;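 further: 0% = vehicle and 100% = reference activator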
ZTA counter – counter-screen for EBNA-1 inhibitors: inhibitors of Epstein-Barr virus ZTA | P03206 | AID 2234 | inhibition, % at 11 µM | actives 0.15% (n = 320,000) | ZTA-DNA binding, fluorescence polarization; in the data active means inhibition above about 33%
Target sequence (P03206 whole entry, looked up): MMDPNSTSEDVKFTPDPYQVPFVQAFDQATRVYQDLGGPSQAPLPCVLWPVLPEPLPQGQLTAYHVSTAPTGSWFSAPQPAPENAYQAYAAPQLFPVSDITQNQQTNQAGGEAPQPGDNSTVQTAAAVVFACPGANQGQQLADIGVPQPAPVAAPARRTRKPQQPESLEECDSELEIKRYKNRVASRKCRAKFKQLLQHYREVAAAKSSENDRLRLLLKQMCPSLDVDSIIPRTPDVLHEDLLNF
PP5 inh – blocks human protein phosphatase 5 activity; P53041; purified PP5c, OMFP substrate fluorescence; inhibition, % at 6.7 µM; actives 0.18% (n = 320,000); AID 1987;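 active means inhibition above the campaign's mean inhibition across all tested compounds plus 3 SD, cut at about 9.5% in these data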;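 further: 0% = DMSO only and 100% = 100 µM cantharidin control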
PP1 inh – blocks human PP1-alpha phosphatase, a PP5 counter-screen | purified PP1alpha, OMFP fluorescence | inhibition, % at 6.7 µM | actives 0.9% (n = 320,000);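 active means inhibition above the mean inhibition of all tested compounds plus 3 SD, computed separately for each screening campaign, cut at about 15% in these data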
EBNA-1 inhibitor – blocks EBNA-1 binding to DNA; inhibition, % at 14.8 µM; EBNA-1 DNA binding, fluorescence polarization; actives 0.34% (n = 300,000); in the data active means inhibition above about 28%
PP1 inh confirm – human PP1 phosphatase inhibition, confirmation; shares compounds with PP1 inh; purified PP1alpha, OMFP substrate fluorescence; inhibition, % at 6.7 µM; actives 52% (n = 1,900); AID 2358;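 active means mean PP1 inhibition above a set limit taken from the earlier primary screen, cut at about 15% in these data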
PP5 counter – PP5 phosphatase inhibition, counter-screen for PP1 inhibitors; shares compounds with PP1 inh; purified PP5c, OMFP fluorescence; inhibition, % at 6.7 µM; actives 4% (n = 1,900); AID 2360;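 active means mean PP5 inhibition over triplicate wells above about 9.5% taken from the earlier PP1 screen, limit read from the data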
* hit, by the source's call; · = no result shown; ! = not confirmed by another sample.

SMILES | MsrA inhibitor | MsrA act | ZTA counter | PP5 inh | PP1 inh | EBNA-1 inhibitor | PP1 inh confirm | PP5 counter
O=C(NC(CC(=O)N1CCCC(C(F)(F)F)C1)c1ccccc1)c1ccccc1Cl (stereo unspecified) | 0.0 | -2.0 | -0.6 | 3.4 | 0.1 | -3.3 | · | ·
CC(=O)Nc1ccc(OS(=O)(=O)c2cc(Cl)ccc2C)cc1 | 0.0 | -0.5 | 9.9 | -0.2 | -2.9 | -3.0 | · | ·
O=C(COc1ccccc1)NCC(=O)N/N=C/c1ccc(Cl)cc1 | -0.9 | -5.5 | -19.2 | 1.9 | 0.3 | 1.4 | · | ·
CCOC(=O)C1=C(c2ccccc2)NC(N)=NC1c1ccc(OCc2ccc(C(=O)OC)cc2)cc1 (stereo unspecified) | 0.0 | -4.8 | -7.7 | 1.9 | 43.8* | -2.8 | 31.4* | -4.0
COC(=O)CCC(=O)OC1(C)C(=O)C2=CN(c3ccc(OC)cc3)C(c3ccc(OC)cc3)=CC2=C(Br)C1=O (stereo unspecified) | · | -10.0 | 7.2 | 3.6 | 19.8* | 4.7 | 15.7* | 20.2*
COC(=O)Cc1ccc(OC(=O)c2cccc(S(=O)(=O)N3CCN(C)CC3)c2)cc1 | 0.1 | -1.9 | 7.0 | -2.5 | -3.7 | 3.9 | · | ·
Cc1cc(-c2nnc3n2N=C(c2ccc(-c4ccccc4)cc2)CS3)n[nH]1 | 1.4 | -4.9 | 18.8 | -0.2 | 34.3* | 12.7 | 22.6* | -0.6
COc1cc(/C=C2/SC(=Nc3ccc(O)cc3)NC2=O)ccc1O | 3.4 | -6.4 | -4.1 | 0.8 | 22.7* | -8.8 | 24.2* | -0.8
CCOC(=O)Cn1cnc(-c2ccc([N+](=O)[O-])cc2)c1 | 1.5 | -13.8 | 0.4 | 1.8 | 0.7 | 5.0 | · | ·
COc1ccc([N+](=O)[O-])cc1/C=N/NC(=O)/C(=C\c1cccs1)NC(=O)c1ccccc1 | 2.7 | -9.0 | -4.1 | 2.9 | 6.7 | -5.7 | · | ·
CCN(C(=O)c1cc2c(=O)[nH]c3ccc(C)cc3c2s1)c1ccc(F)cc1 | 0.1 | -4.0 | 6.8 | 0.3 | 17.8* | 12.8 | 17.0* | -2.3
Cc1ccc(NC(=O)C(=O)NCC2OCCc3ccccc32)cc1 (stereo unspecified) | 0.0 | -3.9 | 6.0 | 0.2 | 10.1 | -7.5 | · | ·
N[C@@H](Cc1cc(I)c(Oc2ccc(O)c(I)c2)c(I)c1)C(=O)O | 0.0 | -2.7 | -13.0 | 0.8 | 28.3*! | 7.1 | 15.0 | -5.5
COC(=O)c1cc2c(-c3ccccc3)cc3ccccn3c-2c1C(=O)OC | 1.1 | -10.8 | -1.3 | 6.7 | 3.4 | -6.5 | · | ·
COc1ccccc1C(=O)NC(=O)COC(=O)CNC(=O)c1ccc(Cl)c([N+](=O)[O-])c1 | 0.0 | 3.5 | -0.4 | 0.0 | 27.3* | -2.9 | -3.3 | -2.5
